Compound activity (PubChem)
The list is not random: actives were taken first. Their share in the collection is about 3%.
Tau fluor cs: counter-screen for tau fibril formation inhibitors; tau K18 P301L Alexa594 fluorescence, heparin fibrillization; Potency, µM (doses to about 57.7 µM), inactives show top-dose activity change, negative = decrease; hit rate 0.93% among 280,000; AID 1463; note: nearly all actives have a fitted effect of over 55% in size
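Human tau K18 P301L (15 uM unlabeled, 0.24 uM Alexa 594-labeled) in 100 mM sodium acetate pH 7 with 20 uM heparin, 6 hr at 37 C. ThT 30 uM added, 1 hr ambient; Alexa 594 FP and total fluorescence read at 555/632 nm.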
Tau fibril ThT: tau fibrillization inhibition (ThT binding); hit rate 2.1% among 270,000; recombinant tau K18 P301L (four-repeat tau fragment), heparin-induced fibrillization, ThT fluorescence; Potency, µM (titrated, usually from 57.4 µM), for the others: top-dose activity, negative = inhibition, usual class: inhibitors; P10636; note: nearly all actives have a fitted effect of over 55% in size
Target sequence (P10636 561-689 P618L limits assumed): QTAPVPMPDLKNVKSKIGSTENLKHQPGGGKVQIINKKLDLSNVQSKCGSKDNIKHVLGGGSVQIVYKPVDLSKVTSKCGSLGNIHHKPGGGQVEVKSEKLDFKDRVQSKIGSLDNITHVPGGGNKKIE
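Recombinant human tau K18 fragment […] carrying P301L, 15 uM unlabeled plus 0.24 uM Alexa 594-labeled, was fibrillized with 20 uM heparin in 100 mM sodium acetate pH 7 for 6 hr at 37 C; 30 uM ThT fluorescence read after 1 hr.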
Tau FP inhib: inhibitors of human tau fibril formation; K18 P301L tau heparin fibrillization, Alexa594 FP, 6 h; Potency, µM (top dose mostly 57.7 µM), for inactives: top-dose activity, negative = inhibition, most hits filed as inhibitors; hit rate 0.39% among 280,000; note: nearly all actives have a fitted effect of over 55% in size
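Human tau K18 […] P301L fragment, 15 uM unlabeled plus 0.24 uM Alexa 594-labeled tau (final), with compound and 20 uM heparin in 100 mM sodium acetate pH 7; 6 hr at 37 C, then Alexa 594 FP read.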
TexasRed fluor: Texas Red fluorescence interference in TRb-SRC2 counter-screen; TRb/SRC2 Texas Red total fluorescence interference; Potency, µM (highest dose often 106 µM), inactives show at the highest dose fluorescence change, negative = quenching; hit rate 0.29% among 280,000; AID 1479; active = well fitted curve in either direction with a large enough effect; inconclusive = small, poorly fitted or top-dose-only effect
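Flags fluorescent or light-absorbing compounds by total fluorescence, S + 2P, at 555 nm excitation and 632 nm emission. Mixture: 20 nM Texas Red SRC2 peptide, 0.6 uM human TRb LBD, 1 uM T3, 5% DMSO; compound exposure 5 h at ambient temperature.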
TRb-SRC2 inh: inhibitors of human thyroid hormone receptor beta-SRC2 interaction; AID 1469; TRbeta-SRC2 peptide binding, fluorescence polarization; receptor liganded with 1 µM T3; Potency, µM (doses to about 106 µM), for inactives: at the highest dose activity change, negative = inhibition, actives largely listed as inhibitors; hit rate 0.065% among 280,000;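 note: plate controls were bound peptide for no effect and peptide without receptor for full effect; nearly all actives have a fitted effect of over 50% in size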
Target sequence (P10828 whole entry, looked up): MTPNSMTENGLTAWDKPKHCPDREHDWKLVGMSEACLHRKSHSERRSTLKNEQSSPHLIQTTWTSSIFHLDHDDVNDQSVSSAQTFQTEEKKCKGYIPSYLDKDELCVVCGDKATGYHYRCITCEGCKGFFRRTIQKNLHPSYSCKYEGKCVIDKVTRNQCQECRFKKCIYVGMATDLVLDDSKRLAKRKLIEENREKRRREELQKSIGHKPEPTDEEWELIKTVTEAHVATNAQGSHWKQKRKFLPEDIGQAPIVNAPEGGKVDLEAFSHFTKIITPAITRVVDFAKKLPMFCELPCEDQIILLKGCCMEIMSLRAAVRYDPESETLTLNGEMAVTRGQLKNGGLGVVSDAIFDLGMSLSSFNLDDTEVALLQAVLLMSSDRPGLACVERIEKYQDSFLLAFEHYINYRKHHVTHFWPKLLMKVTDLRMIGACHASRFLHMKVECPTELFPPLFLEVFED
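Polarization signal, normalized between peptide-alone and full complex controls, measured compound effects on T3-liganded human TRb LBD (0.6 uM) binding 20 nM Texas Red SRC2 peptide after 5 hr.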
* marks the source's active call; other numbers are inactive results; ? = inconclusive; . = no result given; [ ] = dose if it differs, or a comment. Unless noted, calls come from the whole dose curve; as a rule, active = well fitted curve in the direction sought with a large enough effect; inconclusive = small, poorly fitted or top-dose-only effect, or another doubt; inactive = no such curve, though single readings can be large; an effect the other way counts as inactive or inconclusive. Unless noted, % is set by controls: 0 for no effect and ±100 for the full control effect; potency is the fitted concentration of half-maximal effect.

SMILES	Tau fluor cs	Tau fibril ThT	Tau FP inhib	TexasRed fluor	TRb-SRC2 inh
Cn1c(=O)c2c(nc(NN=C3CCCC3)n2C)n(C)c1=O	22µM*[quencher]	22µM*	?	-1%	1%
CCOC(=O)c1ccc(Nc2ncccc2[N+](=O)[O-])cc1	-29%	2.2µM*	-3%	-1%	2%
CNS(=O)(=O)c1ccc2c(c1)NC(=O)C1CCCN21 (stereo unspecified)	-11%	?	?	-1%	4%
CN(C)c1ccc(CNC(=O)c2cccc(NC(=O)N3CCSc4ncccc43)c2)cc1	-7%	-1%	2%	-2%	-1%
Cc1cccc(Nc2nc(-c3ccncc3)cs2)c1	?	?	?	-2%	6%
COc1cccc(Nc2nnc(SCc3nc4ccccc4s3)s2)c1	14µM*[quencher]	?	-13%	-4%	2%
CC(C)(CSc1ncccn1)NS(=O)(=O)c1ccccc1	-6%	2%	13%	-3%	15%
COc1cc2c(cc1OC)-c1cc3ccc4c(c3c[n+]1CC2)OCO4	-17%	16µM*	-9%	-5%	2%
CC(C)Cn1cc(NC(=O)N2CCN(c3cccc(C(F)(F)F)c3)CC2)c2ccccc2c1=O	-9%	?	5%	-5%	0%
N#CCCN1CCCc2cc(N=Nc3ccc(C(F)(F)F)cc3)ccc21	8.9µM*[quencher]	3.5µM*	?	-3%	3%
Cc1cc(C)c2c(c1)/C(=N\N=c1\sc3ccccc3n1C)C(=O)N2	-7%	4.5µM*	6%	-2%	2%
COC(=O)C1=C(C(=O)OC)[C@@H]2N(Cc3ccccc3)c3ccccc3[C@@]23C[C@@H](C(=O)OC)N(S(=O)(=O)c2ccc(C#N)cc2)C3=N1	-12%[11.6 µM]	-2%[11.5 µM]	-1%[11.6 µM]	-1%[11.2 µM]	1%[11.2 µM]
N#CC1=C(N)SC(N)=C(C#N)C1c1ccoc1	?	22µM*	?	0%	6%
COC(=O)c1cnc(NCc2ccc(F)cc2)c2ccccc12	?	-7%	?	-2%	-6%
C=CCN1C(=O)/C(=C/c2ccc(OCC(=O)O)cc2)S/C1=N/c1nccs1	0%	?	5%	-10%	14%
CC[C@H]1C(c2ccc(F)cc2)=NN(c2ccccc2)[C@@H]1CO	22µM*[quencher]	?	?	-1%	-1%
O=C1C2=CC[C@H]3C(=O)N(C[C@@H]4CCCO4)C(=O)[C@@H]3[C@@H]2[C@H](O)[C@@H]2O[C@H]12	-30%[11.6 µM]	3.2µM*	?	-1%[11.2 µM]	-5%[11.2 µM]
COc1ccccc1C(C[N+](=O)[O-])c1c[nH]c2ccccc12 (stereo unspecified)	32µM*[quencher]	-7%	?	0%	-1%
COC(=O)C1=C(C)N(c2cc(C)cc(C)c2)/C(=C/c2ccc(O)cc2)C1=O	-20%	32µM*	2%	-3%	5%
CC(=O)NC(=S)Nc1ccc(NC(=S)NC(=O)/C=C/c2ccco2)cc1	?	.	-2%	?	8%
CCN1CCC(N(Cc2ccc(F)cc2)C(=O)Nc2cccc(C(F)(F)F)c2)CC1	-9%	-1%	-2%	8%	-2%
Cc1ccc(-c2nc(N)sc2C)cc1	-10%	-17%	15%	-2%	-1%
COc1ccccc1C(=O)Nc1ccc(OCc2cc(=O)n3ccsc3n2)cc1	-10%	?	-4%	0%	1%
COC(=O)c1ccc(-c2ccc(C(c3c(C)[nH][nH]c3=O)c3c(C)[nH][nH]c3=O)o2)cc1	-26%	5µM*	?	-5%	-24%
COC(=O)[C@@]1(Cc2ccc(F)cc2)[C@H]2c3cc(C(=O)N4CCCC4)n(CCc4c[nH]c5cc(F)ccc45)c3C[C@H]2CN1C(=O)c1ccccc1	-22%	-16%	5%	-4%	-4%
SMILES	Tau fluor cs	Tau fibril ThT	Tau FP inhib	TexasRed fluor	TRb-SRC2 inh
CCCCNS(=O)(=O)c1ccc2nc(SCC(=O)Nc3cccc(F)c3)[nH]c2c1	-29%	-7%	-13%	-3%	0%
Fc1ccc(-c2noc3ncnc(N4CCCCC4)c23)cc1	-13%	-5%	-7%	89µM*[quencher]	-24%
CCCN1CCCc2ccccc21	-14%	-11%	-1%	-2%	-8%
Cc1ccc(NC(c2cccc(Cl)c2)c2nnc(-c3ccccc3)o2)cc1F (stereo unspecified)	-25%	-9%	-11%	0%	-3%
CCCCOC(=O)[C@@H](C)Oc1ccc(Oc2ccc(C(F)(F)F)cn2)cc1	.	.	.	-4%[201 µM]	-4%[201 µM]
CCOC(=O)c1c(C)[nH]c(C)c1S(=O)(=O)N(C)CC(=O)Nc1ccc(CC)cc1	?	-13%	-6%	0%	0%
COC(=O)C1CCN(C2=C(NS(=O)(=O)c3ccc(Cl)cc3)C(=O)c3ccccc3C2=O)CC1	?	14µM*	-14%	2%	-1%
CO[C@@H]1COC(=O)C/C=C\[C@@H](C)COC(=O)[C@H](COCc2ccccc2)NC(=O)C/C=C\[C@H]1C	-15%[11.6 µM]	-11%[11.5 µM]	-3%[11.6 µM]	2%[11.2 µM]	-2%[11.2 µM]
Cn1c(=O)cc2c3c(c(N4CCCCC4)ccc31)C(=O)c1ccccc1-2	13µM*[quencher]	11µM*	?	?	?
COc1cc(-c2nc3ccc(C)cn3c2Nc2ccc(Cl)cc2)ccc1O	8.9µM*[quencher]	?	?	-2%	-8%
CCCCC(CC)C(=O)Nc1ccc(Nc2ccccc2)cc1 (stereo unspecified)	10µM*[quencher]	?	0%	0%[53 µM]	3%[53 µM]
CC(C)CCCCOC(=O)c1ccccc1C(=O)OCCCCC(C)C	.	.	.	-3%[201 µM]	1%[201 µM]
O=C(CCC1N=C2c3ccccc3N=C(SCc3ccccc3Cl)N2C1=O)N1CCN(c2ccccc2)CC1 (stereo unspecified)	-20%	?	-7%	-1%	-6%
Cc1cc(Nc2ccc(Br)c(C)c2)n2nc(-c3ccco3)nc2n1	5%	-10%	-4%	0%	3%
Cc1ccc(N=C2NC(=O)/C(=C/c3cn(C)c4ccccc34)S2)cc1C	?	4µM*	15%	0%[53 µM]	-7%[53 µM]
CCCc1cc(-c2[nH]ncc2-c2ccc3c(c2)OCCCO3)c(O)cc1OC	10µM*[quencher]	?	-13%	-7%	1%
O=C(Nc1ccc(F)cc1)Nc1nnc(COc2ccccc2F)s1	?	10%	14µM*	-4%	1%
Cn1nc(C(C)(C)C)cc1NC(=O)Nc1cc(Cl)cc(Cl)c1	7.1µM*[quencher]	-9%	25µM*	-5%	4%
N#C/C(=C/c1ccc(Br)o1)C(N)=S	28µM*[quencher]	18µM*	-21%	-2%	-2%
CC(C)CNc1cc(N2CCCC2)ccc1[N+](=O)[O-]	-11%	?	5%	.	.
